Experimental data: PubChem BioAssay AID430 (Sanford-Burnham Center for Chemical Genomics, 2006)
Out of some 63,000 compounds screened, about 1,100 (1.7%) were called active. For the sample, actives were picked, then their nearest neighbours and some compounds at random. Potency and affinity values are given separately. Values without a mark were called inactive. No stated cut-off is given here; in the data, active means cytotoxicity above about 50%; inactive means the rest.

Test: cytotoxicity in HPDE-C7 cells, cell-based, fluorescence, HTS (AID 430);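 further: cells exposed to compound for 48 hours before viability readout; 0% = vehicle and 100% = reference cytotoxic drug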
Settings: HPDE-C7 pancreatic duct cells viability, at 10 µM, stronger effect = higher value

Question: For COc1cccc2cc(C(=O)N3CCC(C)CC3)c(=O)oc12, which cytotoxicity is on record?
Answer: 36.9%

Question: With CCN=C1SC(C(=O)NCCc2ccccc2)CC(=O)N1CC (stereo not drawn) as the compound, how does the cytotoxicity read?
Answer: 5.8%

Question: Which cytotoxicity does the source give for Nc1c(C(=O)NCCN2CCOCC2)c2nc3ccccc3nc2n1CCc1ccccc1F here?
Answer: 0.5%

Question: Which cytotoxicity does the source give for CC(C(=O)N1CCN(c2ccccc2)CC1)N1C(=O)C2CC=CCC2C1=O (stereo not drawn) here?
Answer: -2.6%

Question: Which cytotoxicity does the source give for O=C(NCc1ccc2c(c1)OCO2)c1cc2n(n1)C(C(F)(F)F)CC(c1ccc3c(c1)OCO3)N2 (stereo not drawn) here?
Answer: 13.5%

Question: With CN1CCN(CC(=O)N(Cc2c(C#N)c3ccccc3n2C)c2ccccc2)CC1 as the compound, how does the cytotoxicity read?
Answer: 2.3%

Question: Which cytotoxicity does the source give for Cc1csc(C(C#N)C(=O)c2ccncc2)n1 (stereo not drawn) here?
Answer: -11%

Question: With Cc1ccc(S(=O)(=O)N2CCC(C(=O)Nc3nnc(COc4ccccc4)s3)CC2)cc1 as the compound, how does the cytotoxicity read?
Answer: -3.6%

Question: Which cytotoxicity does the source give for Cc1ccc(C(=O)CC(C(=O)O)n2cccn2)cc1 (stereo not drawn) here?
Answer: -3.1%

Question: With COc1ccccc1NC(=O)c1nc[nH]c1C(=O)Nc1ccccc1OC as the compound, how does the cytotoxicity read?
Answer: 17%

Question: Which cytotoxicity does the source give for CC(=O)c1c(C)[nH]c(C(=O)OCC(=O)Nc2cc(C)on2)c1C here?
Answer: 7.8%

Question: For Cc1cc2cc(CN(Cc3ccco3)C(=O)C3CCCCC3)c(=O)[nH]c2cc1C, which cytotoxicity is on record?
Answer: -2%

Question: With CC12CN3CC(C)(CN(C1)C3c1cc3ccccc3[nH]1)C2=O (stereo not drawn) as the compound, how does the cytotoxicity read?
Answer: 14.8%

Question: With CCOc1ccc(S(=O)(=O)n2cnc3cc(C)c(C)cc32)cc1 as the compound, how does the cytotoxicity read?
Answer: 8.7%

Question: Which cytotoxicity does the source give for CCS(=O)(=O)CCSc1nc2ccccc2s1 here?
Answer: -17.4%

Question: With COc1cc(NC(=O)c2ccco2)ccc1NC(=O)c1ccccc1Cl as the compound, how does the cytotoxicity read?
Answer: 2.8%

Question: Which cytotoxicity does the source give for O=C(NC1CCCCC1)N1CCC(n2c(=O)[nH]c3ccccc32)CC1 here?
Answer: -3.9%

Question: With CCOC(=O)c1ccc2ncc(C(=O)OCC)c(NCCCN3CCOCC3)c2c1 as the compound, how does the cytotoxicity read?
Answer: 3%

Question: Which cytotoxicity does the source give for CCC(C(=O)c1ccc(O)cc1)c1ccccc1 (stereo not drawn) here?
Answer: 9.4%

Question: Which cytotoxicity does the source give for Cc1ccc(N2C(=O)C(Cl)=C(Nc3c(C)n(C)n(-c4ccccc4)c3=O)C2=O)cc1 here?
Answer: -0.2%

Question: Which cytotoxicity does the source give for COc1cc(-c2nnc(COc3ccc4cc(Br)ccc4c3)o2)cc(OC)c1OC here?
Answer: 78.6% (active)

Question: With Nc1ccc(N2CCCCC2)cc1N1CCCCC1 as the compound, how does the cytotoxicity read?
Answer: 37%

Question: For CC(C)OCCCNc1ncnc2c1cnn2-c1ccccc1, which cytotoxicity is on record?
Answer: 26.6%

Question: Which cytotoxicity does the source give for COc1ccc(-n2nnc3c(SCC(=O)NCC4CCCO4)ncnc32)cc1 (stereo not drawn) here?
Answer: -2.3%

Question: Which cytotoxicity does the source give for CCCOC(=O)c1ccc(NC(=O)c2cnccn2)cc1 here?
Answer: -2%

Question: Which cytotoxicity does the source give for COc1cccc(NC(=O)N2CCN(c3ccc(C(F)(F)F)cn3)CC2)c1 here?
Answer: 1%

Question: With CN1CCN(C(=O)CSc2nc(-c3cccs3)ccc2C#N)CC1 as the compound, how does the cytotoxicity read?
Answer: 15.3%

Question: Which cytotoxicity does the source give for Oc1ccc2ccccc2c1/C=N/n1cnnc1 here?
Answer: 10.5%

Question: For COc1cc2[nH]c(=O)n(CCC(=O)N3CCN(c4cccc(C)c4C)CC3)c(=O)c2cc1OC, which cytotoxicity is on record?
Answer: 0.4%

Question: Which cytotoxicity does the source give for O=C(CN1CCCC(O)C1)N1c2ccccc2Sc2ccc(C(F)(F)F)cc21 (stereo not drawn) here?
Answer: 24%

Question: For CCn1nc(NC(=O)c2ccncc2)c2cc3ccc(C)cc3nc21, which cytotoxicity is on record?
Answer: -0.2%

Question: Which cytotoxicity does the source give for C=COC(=O)CSc1nc(-c2cccs2)ccc1C#N here?
Answer: 26.7%

Question: With Cc1[nH]c(=O)[nH]c(=O)c1S(=O)(=O)N1CCCC(C(=O)NCCc2ccc(Cl)cc2)C1 (stereo not drawn) as the compound, how does the cytotoxicity read?
Answer: -9.4%

Question: For COc1ccccc1-c1cc(C(=O)Nc2cc(C)on2)no1, which cytotoxicity is on record?
Answer: -2.8%

Question: Which cytotoxicity does the source give for CCOc1ccc2[nH]c(=O)c(CN(Cc3ccccc3)C(=O)N3CCCC3)cc2c1 here?
Answer: -4.5%

Question: For NS(=O)(=O)c1ccc(NC=C2C(=O)OC3(CCCCC3)OC2=O)cc1, which cytotoxicity is on record?
Answer: 6.2%

Question: Which cytotoxicity does the source give for c1coc(-c2nnc(NC3=NCCC3)o2)c1 here?
Answer: 7.5%

Question: With O=C(c1ccc(Cn2cc(Cl)cn2)o1)N1CCN(Cc2ccc3c(c2)OCO3)CC1 as the compound, how does the cytotoxicity read?
Answer: 12.9%

Question: With CC1(C)C(c2cccs2)=NC(c2ccccc2)N1O (stereo not drawn) as the compound, how does the cytotoxicity read?
Answer: -25.9%

Question: For COc1cc(C(=O)NCCc2ccc(S(N)(=O)=O)cc2)cc(OC)c1OC, which cytotoxicity is on record?
Answer: 3.4%

Question: For CCc1cc(=O)oc2cc(OC(C)C(=O)O)c(Cl)cc12 (stereo not drawn), which cytotoxicity is on record?
Answer: 1.5%

Question: Which cytotoxicity does the source give for CC(=O)Nc1nc(C)c(-c2csc(Nc3ccc(O)cc3)n2)s1 here?
Answer: 58.6% (active)

Question: Which cytotoxicity does the source give for Cc1noc(C)c1S(=O)(=O)N(CC(=O)N1CCn2c1nc1ccccc12)c1ccc(C(C)C)cc1 here?
Answer: 8.7%

Question: Which cytotoxicity does the source give for Cc1ccc2c(c1)NCCO2 here?
Answer: 5.4%

Question: With CCOC(=O)C1(C)NC(c2ccc(N(C)C)cc2)C2C(=O)N(CC)C(=O)C21 (stereo not drawn) as the compound, how does the cytotoxicity read?
Answer: -12.4%

Question: With CCCCNC(=O)Nc1cc(C(F)(F)F)c[nH]c1=O as the compound, how does the cytotoxicity read?
Answer: 4.6%

Question: For COc1cccc(CC(NC(C)=O)C(=O)NC2CCN(c3nc(C)cc(C)c3C#N)CC2)c1 (stereo not drawn), which cytotoxicity is on record?
Answer: 8.9%

Question: Which cytotoxicity does the source give for Cc1cccn2c(=O)c3cc(C(=O)N4CCN(C(=O)c5ccco5)CC4)n(C)c3nc12 here?
Answer: 3.5%

Question: Which cytotoxicity does the source give for COc1ccc2c(c1)c(C(O)CN1CCN(Cc3ccc4c(c3)OCO4)CC1)c(C)n2C (stereo not drawn) here?
Answer: 21.3%

Question: With CCCn1c(CN2CCN(C(=O)OCC)CC2)nc2c1c(=O)n(C)c(=O)n2C as the compound, how does the cytotoxicity read?
Answer: -8.2%

Question: Which cytotoxicity does the source give for CC(=O)c1ccc(Oc2cc(C)nc(-n3nc(C)cc3C)n2)cc1 here?
Answer: 60.3% (active)

Question: For CC1=CCC(C(C)(C)NC(=O)c2ccccc2)C/C1=N\O (stereo not drawn), which cytotoxicity is on record?
Answer: -14.7%

Question: Which cytotoxicity does the source give for Cc1ccc(O)c(Sc2cc(C)ccc2O)c1 here?
Answer: 52.6% (active)

Question: With Cc1ccc(N(CC(=O)NC2CCCCCC2)S(=O)(=O)c2c(C)nn(C)c2C)cc1 as the compound, how does the cytotoxicity read?
Answer: 3.4%

Question: With CC(C)c1nc2oc3c(NCC4CCCO4)ncnc3c2c2c1CCC2 (stereo not drawn) as the compound, how does the cytotoxicity read?
Answer: 114% (active)

Question: With Cc1[nH]nc(-c2ccc(O)cc2O)c1Oc1ccccc1 as the compound, how does the cytotoxicity read?
Answer: 69.8% (active)

Question: Which cytotoxicity does the source give for CCOc1ccc(OCC)c(NC(=O)CCn2cccc2)c1 here?
Answer: 7.1%

Question: For N#Cc1c(-c2ccco2)nc(SCc2ccc(F)cc2)[nH]c1=O, which cytotoxicity is on record?
Answer: 54.3% (active)

Question: Which cytotoxicity does the source give for Cc1ccc(-c2nnn(CC(=O)N(c3ccccc3)C(C(=O)NC3CCCC3)c3ccco3)n2)o1 (stereo not drawn) here?
Answer: -1%

Question: With CC(NC(=O)c1ccc(CS(=O)(=O)Cc2ccccc2F)o1)c1ccc2c(c1)OCCO2 (stereo not drawn) as the compound, how does the cytotoxicity read?
Answer: -10.6%

Question: With Cc1cccc(-c2noc(CN(C(=O)CCc3ccccc3)C(C)C)n2)c1 as the compound, how does the cytotoxicity read?
Answer: -16.1%

Question: For Cc1cc(C)nc(NS(=O)(=O)c2ccc(NC(=O)CCCN3C(=O)c4ccccc4C3=O)cc2)n1, which cytotoxicity is on record?
Answer: 1.9%

Question: For CN(C)S(=O)(=O)c1ccc(C(=O)Nc2ccccn2)cc1, which cytotoxicity is on record?
Answer: 0.8%

Question: For CCCCCC1CCC(C(=O)O)CC1 (stereo not drawn), which cytotoxicity is on record?
Answer: -12.7%

Question: For CCc1nc(NCC2CCCO2)c(C#N)c2c1COC(C)(C)C2 (stereo not drawn), which cytotoxicity is on record?
Answer: -11.3%

Question: With CCOC(=O)CC(=O)CSc1nc2c(cc1C#N)CCCCC2 as the compound, how does the cytotoxicity read?
Answer: -5.9%

Question: With Cc1cc(NC(=O)c2ccccc2-c2ccccc2C(=O)O)no1 as the compound, how does the cytotoxicity read?
Answer: 5.8%

Question: Which cytotoxicity does the source give for CCN1CCN(c2ncnc3c2cnn3-c2ccc(C)cc2C)CC1 here?
Answer: -8.1%

Question: For CC1=C(C(=O)OCC2CCCO2)C(c2cccc(O)c2)NC(=O)N1 (stereo not drawn), which cytotoxicity is on record?
Answer: -6.4%

Question: For COc1ccc(N2CC(O)=C(c3nc4ccccc4s3)C2=N)cc1, which cytotoxicity is on record?
Answer: 5.8%

Question: Which cytotoxicity does the source give for O=C(Nc1nccs1)c1ccc(Br)o1 here?
Answer: -3.3%

Question: For c1ccc(-n2ncc3c(NCc4ccco4)ncnc32)cc1, which cytotoxicity is on record?
Answer: 1.4%

Question: Which cytotoxicity does the source give for O=C(Oc1ccc2ccccc2c1)c1ccco1 here?
Answer: 5%

Question: With COc1ccccc1OCCCCNCCO as the compound, how does the cytotoxicity read?
Answer: -0.7%

Question: For CCNS(=O)(=O)c1ccc(NC(=O)c2ccccc2OCC)cc1, which cytotoxicity is on record?
Answer: 10.2%

Question: With Cc1cc(-c2ccccc2)nc(N2CCN(c3ccccn3)CC2)n1 as the compound, how does the cytotoxicity read?
Answer: 11.2%

Question: For O=C(CCn1c(=O)oc2ccccc21)N1CCN(c2ccccc2Cl)CC1, which cytotoxicity is on record?
Answer: 56.7% (active)

Question: With CCN(CCCNC(=O)Cn1ncc2c(=O)oc3ccccc3c21)c1cccc(C)c1 as the compound, how does the cytotoxicity read?
Answer: 55.1% (active)

Question: For CCOC(=O)COc1cccc2c(=O)n(CC(=O)NCc3ccc4c(c3)OCO4)ccc12, which cytotoxicity is on record?
Answer: 60.6% (active)

Question: Which cytotoxicity does the source give for Cc1cccc(N2CCN(c3nnnn3-c3ccccc3)CC2C)c1 (stereo not drawn) here?
Answer: 0.6%

Question: Which cytotoxicity does the source give for CCc1ccc(CCC(=O)Nc2sc3c(c2C#N)CCCC3)o1 here?
Answer: 72% (active)

Question: Which cytotoxicity does the source give for O=S(=O)(c1ccc2ccccc2c1)N(CC(O)CN1CCOCC1)c1ccccc1 (stereo not drawn) here?
Answer: -8%

Question: With CC(C)CCNc1ncnc2c1nnn2Cc1ccccc1Cl as the compound, how does the cytotoxicity read?
Answer: -10.8%

Question: With CC(=O)Nc1ccc(S(=O)(=O)NC(CC(=O)N(C)Cc2ccccc2)C(C)C)cc1 (stereo not drawn) as the compound, how does the cytotoxicity read?
Answer: -7.1%

Question: For COc1ccc(-n2nnnc2S(=O)(=O)Cc2ccc(C(=O)O)cc2)cc1, which cytotoxicity is on record?
Answer: 4.8%

Question: Which cytotoxicity does the source give for CC(C)Cn1c(CN(C)Cc2ccccc2)nc2c1c(=O)n(C)c(=O)n2C here?
Answer: -6.6%

Question: Which cytotoxicity does the source give for CCCN(C(=O)CSc1nnc(-c2ccoc2C)n1N)C1CCS(=O)(=O)C1 (stereo not drawn) here?
Answer: 6.4%

Question: Which cytotoxicity does the source give for O=C(NCCc1c[nH]c2ccccc12)c1ccc(S(=O)(=O)NCc2ccco2)cc1 here?
Answer: 51.9% (active)

Question: Which cytotoxicity does the source give for COC(=O)C1=C(C)NC(C)=C(C(=O)OC)C1c1ccc(OC(=O)c2ccco2)cc1 here?
Answer: -0.4%

Question: With C=CCn1c(N)c(C(=O)NCc2ccco2)sc1=S as the compound, how does the cytotoxicity read?
Answer: 2.4%

Question: For Cc1ccc(CCNC(=O)c2nnn(-c3cc(C)cc(C)c3)c2N)cc1, which cytotoxicity is on record?
Answer: 3.4%

Question: With O=C(Nn1cnnc1)c1cc(-c2ccccn2)nc2ccccc12 as the compound, how does the cytotoxicity read?
Answer: 2.7%

Question: Which cytotoxicity does the source give for O=C(O)CN1CCN(Cc2ccc(F)cc2Cl)C1=O here?
Answer: -10.1%
